Data taken from PubChem BioAssay (NCI).
The panel holds about 83,000 compounds, 20% with a hit somewhere; the sample as a whole holds those more often.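 Each cell line was grown in a 96-well plate and treated with one concentration of compound for 48 hours. Values below 10 were considered active.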 Activity calls are given as the source filed them.

Tested on: SNB-75 CNS
Test: NCI-60 one-dose screen, 48 h (100 = growth as untreated, 0 = no growth, -100 = all killed)
Conditions: 10 µM unless noted
Protocol: Growth inhibition of the SNB-75 human tumor cell line is measured as a screen for anti-cancer activity. Cells are grown in 96 well plates and exposed to the test compound for 48 hours. Compounds are tested at a single concentration, which is 10^-5 M for most compounds. The reported endpoint is percent growth (GI% or GIPRCNT), where numbers from 0 - 100% represent growth inhibition, and numbers from -100% - 0 represent cell death. For example, a value of 40 represents 60% growth inhibition. A value of 0 means no net growth occurred over the course of the experiment. A value of -40 indicates 40% of cells at the beginning of the experiment died by the end of the experiment. A value of -100 means all cells are dead at the end of the experiment.
NCI-60 Human Tumor Cell Lines Screen was performed using the standard one-dose NCI protocol, which is described in more detail at https://dtp.cancer.gov/discovery_development/nci-60/default.htm.
Compounds with GIPRCNT values below 10 were considered active. Activity score was based on GIPRCNT using the following formula: […]
Score is 0 for GIPRCNT values of 100 or above, 50 for GIPRCNT values of 0, and 100 for GIPRCNT values of -100.

Row | Compound | growth
1 | CN1CCN(CCCOc2cccc3nc(Nc4ccc(F)c(F)c4)ccc23)CC1 | -5.9% (active)
2 | Cc1ccc(Cl)cc1NC(=O)c1sc2nc3c(cc2c1N)C(=O)CCC3 | 48% (inactive)
3 | CCN1CCN(CC(=O)Nc2nc3ccc(NCc4ccc(F)cc4)cc3s2)CC1 | 90.8% (inactive)
4 | C#CCn1cnc2cnc(Nc3cccc(NC(=O)C=C)c3)nc21 | 86.2% [6.25 µM] (inactive)
5 | O=C(NC1CC(F)C1)c1cc2cccnc2n1-c1ccc(Cl)c(Cl)c1 (stereo not given) | 89.1% (inactive)
6 | COC(=O)c1ccc(NC(=O)Nc2ccc(C(=O)OC)cc2)cc1 | 113% (inactive)
7 | CN1CCN(c2ccc3nc4c(nc3c2C(F)(F)F)C(=O)c2ncccc2C4=O)CC1 | 5.3% (active)
8 | C#Cc1cccc(Nc2nc(C)nc3cc(NC(=O)CCl)ccc23)c1 | -94.7% (active)
9 | O=C(/C=C/c1ccccc1)c1ccc(Nc2nc(Nc3ccc(F)cc3)nc(Nc3ccc(Cl)cc3)n2)cc1 | 95% (inactive)
10 | COc1cccc(Nc2ncnc3cc(NC(=O)CCl)ccc23)c1 | -79.9% (active)
11 | Cc1ccc(C(=O)c2ccc(CC(=O)N=Nc3c(O)[nH]c4ccc(Br)cc34)n2C)cc1 | 84% (inactive)
12 | O=P(O)(O)OCC1OC(n2cnc3c(NCc4ccco4)ncnc32)C(O)C1O (stereo not given) | 8.93% (active)
13 | CCCn1cnc2c(c1=N)C(c1ccc(F)cc1)c1sc3c(F)cccc3c1O2 (stereo not given) | 26% (inactive)
14 | Nc1nc(N)c2c(n1)NC(c1cccc(Nc3ccnc4cc(C(F)(F)F)ccc34)c1)CC(c1ccccc1)=N2 (stereo not given) | 48.1% (inactive)
15 | Nc1nc(N)c2c(n1)NC(c1ccc(Cl)cc1)C1CCc3ccccc3C1=N2 (stereo not given) | 62.1% (inactive)
16 | O=C1NC(=O)/C(=C/c2c(-c3ccccc3)nc3sc(COc4ccccc4)nn23)S1 | 108% (inactive)
17 | O=C(c1c[nH]c2ccccc12)c1n[nH]c(=S)n1-c1cccc(Br)c1 | 83.2% (inactive)
18 | O=C(NNc1cnccn1)c1nc2cc(F)ccc2n2cccc12 | 41.1% (inactive)
19 | N#Cc1c(Nc2ccc(N3CCOCC3)cc2)nc(SCC(=O)c2ccc(Br)cc2)nc1-c1ccccc1 | 97.7% (inactive)
20 | C=CCn1c(SCC(=O)Nc2ccc(/C(C)=N/O)cc2)nnc1-c1cc(-c2ccc(S(N)(=O)=O)cc2)nc2ccccc12 | 54.2% (inactive)

Row | Compound | growth
21 | CCOc1ccc(-n2nc(C(=O)NCc3ccccc3OC)nc2-c2cc(OC)c(OC)c(OC)c2)cc1 | 30% (inactive)
22 | N#C/C(=C\c1ccc(-c2cccc(C(F)(F)F)c2)o1)c1ccccc1 | 85% (inactive)
23 | NC(=O)c1cccc([C@@H]2O[C@H](CO)[C@@H](O)[C@H]2O)c1 | 9.91% (active)
24 | COc1ccc(/C(C)=C(\c2ccc(Cl)cc2)c2ccc(OCCN3CCCCC3)cc2)cc1 | 89.1% (inactive)
25 | CC(C)CCN(CCC(C)C)CC(O)c1cc2c(c3ccccc13)CCCC2 (stereo not given) | 91.6% (inactive)
26 | O=C1c2ccccc2C(=O)c2c1cc1c(c2[N+](=O)[O-])OCO1 | -13.4% (active)
27 | Cc1cccc(Oc2ccc(Nc3ncnc4ccc(NC(=O)CN5CCN(C)CC5)cc34)cc2Cl)c1 | 80.8% (inactive)
28 | O=C(CCCCCCN1CC(=O)N2[C@H](c3ccc(Br)cc3)c3[nH]c4ccccc4c3C[C@@H]2C1=O)NO | 31.9% (inactive)
29 | Cc1c2cccnc2c(C)c2c1c1cc(CO)ccc1n2C | 45.5% (inactive)
30 | CCN1C(=O)N(CC)C2Nn3c(s/c(=C\c4ccccc4Br)c3=O)=NC21 (stereo not given) | -1.27% (active)
31 | c1ccc2c(c1)CCCc1nnc3nc4ccccc4n3c1-2 | 45.4% (inactive)
32 | CC1(C)CC(=O)c2c(nn(-c3ccc(Br)cc3)c2-c2cn(-c3ccccc3)nc2-c2cccnc2)C1 | 84.3% (inactive)
33 | Cc1cccc2c1C[C@@]1(C2=O)C(c2ccc(C(C)(C)C)cc2)=NOS1=O (stereo not given in full) | 101% (inactive)
34 | C#COc1cccc(Nc2ncnc3cc(NC(=O)[C@@H](C)Cl)ccc23)c1 | -7.9% [6.25 µM] (active)
35 | CC(=O)ON1CCCC(P(=O)(OCCSC(=O)C(C)(C)C)OCCSC(=O)C(C)(C)C)C1=O (stereo not given) | 52% (inactive)
36 | CCN(CC)CCCOc1ccc2ncnc(Nc3ccc(Oc4cccc(C(F)(F)F)c4)c(Cl)c3)c2c1 | 33.9% (inactive)
37 | COc1cc(Cl)c(C)cc1NC(=O)c1cc2ccccc2cc1O | 21.4% (inactive)
38 | Cc1ccc2c(-c3nnc(N)s3)cc(=O)oc2c1C | 92.6% (inactive)
39 | COC(=O)N1CC(Oc2ccccn2)C2CC1c1ccccc1O2 (stereo not given) | 98.7% (inactive)
40 | CN1CCN(Cc2ccc(NC(=O)c3cncc(C#Cc4cnc5ccc(Cl)nn45)c3)cc2C(F)(F)F)CC1 | -52.4% (active)
